Results as given in PubChem BioAssay AID1117319 (Southern Research Institute, 2015).
Where “and” joins values, the source holds several entries; their conditions need not be identical. Equal values may be shown once. In all, about 260,000 compounds went through this assay and about 1,500 (0.58%) were called active. Another 5% or so got no clear call; they are omitted.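 How the source made its calls: active means inhibition above a set limit at one or more doses, reproduced on every date tested; inconclusive means results disagree between test dates, or hit never tested in dose response; inactive means the rest.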 Only a sample is shown. Results with a measured potency or affinity are listed apart.

These molecules were tested against Virion infectivity factor (Human immunodeficiency virus type 1 group M subtype B (isolate BH10)) + Virion infectivity factor (Human immunodeficiency virus type 1 group M subtype B (isolate BRU/LAI)) + Virion infectivity factor (Human immunodeficiency virus type 1 group M subtype B (isolate PCV12)) + Virion infectivity factor (Human immunodeficiency virus type 1 group M subtype B (isolate HXB2)) + DNA dC->dU-editing enzyme APOBEC-3G (Homo sapiens) (UniProt P69720+P69721+P69722+P69723+Q9HC16) (assay: inhibitors of Vif binding to APOBEC3G peptide, primary screen, biochemical, TR-FRET, GST-Vif 1-94, biotin-A3G peptide, dose response retest (AID 1117319;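 further: Vif residues 1-94 fused to GST binding biotinylated APOBEC3G peptide 110-148; 0% = full assay without inhibitor and 100% = GST in place of GST-Vif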)). Settings: hits give high values.

inhibition, inactive:
Cc1cccc(NC(=S)NCc2ccc(F)cc2)c1 -7.76%
Cc1nn(C)c(Cl)c1C(=O)NCC(=O)O -8.59%
CCN1CCCC1Cn1cnc2c([nH]c3cccc(Cl)c32)c1=O (stereo unspecified) 32.2%
Cc1ccc(S(=O)(=O)n2nc(OC(=O)c3ccco3)cc2N)cc1 7.76%
COc1ccc(OC)c(NC(=O)COC(=O)c2ccc(S(=O)(=O)N3CCCCC3)cc2)c1 -4.24%
COc1ccc(OCCCC(=O)OC(C)C(=O)Nc2ccc(S(N)(=O)=O)cc2)cc1 (stereo unspecified) 1.05%
CC1CCC(NC(=O)c2cc(Cl)nc3ccccc23)CC1 (stereo unspecified) -9.79%
Cc1noc(/C=C/c2ccco2)c1S(=O)(=O)N1CCC(C(=O)N2CCc3ccccc3C2)CC1 26.3%
Cc1noc(/C=C/c2ccco2)c1S(=O)(=O)N1CCC(C(=O)N2CCc3ccccc32)CC1 10.8%
CCOC(=O)c1c(C)[nH]c(C(=O)CSc2nnnn2-c2ccc(C)cc2)c1C -6.65%
CCOc1cc(C)c(Cl)cc1S(=O)(=O)N(CC)CC -2.91%
CC1CCCN(S(=O)(=O)c2ccc(S(=O)(=O)NC(C)c3cccs3)cc2)C1 (stereo unspecified) -0.23%
CCOc1ccc(NC(=O)CC(=O)Nc2ccc(OCC)cc2)cc1 3.52%
COc1ccc(C(=O)NC2c3ccccc3-c3ccccc32)cc1 6.08%
C=CCSc1nnc(Cc2c(C)[nH]c3ccccc23)o1 12.5%
Cc1[nH]c2ccccc2c1Cc1nnc(SCC(N)=O)o1 9.95%
Cc1ccc(CNC(=O)COC(=O)Cn2nc(C)c([N+](=O)[O-])c2C)cc1 2.03%
Cc1ccc2[nH]c(O)c(N=NC(N)=S)c2c1 16.9%
NC(=S)N=Nc1c(O)[nH]c2ccc(F)cc12 14.4%
CNC(=S)NNc1nncc2ccccc12 -3.6%
CC(C)n1cnc2c(=S)nc[nH]c21 14.2%
O=C(CSc1nnnn1-c1cccc2ccccc12)N1CCOCC1 10.1%
CC(C)C(C(=O)O)N1C(=O)/C(=C/c2cccn2C)SC1=S (stereo unspecified) 5.17%
CCC(C(=O)O)N1C(=O)/C(=C/c2cccn2C)SC1=S (stereo unspecified) 21.2%
CC(/C=C1\SC(=S)N(C(C(=O)O)C(C)C)C1=O)=C\c1ccccc1 (stereo unspecified) 9.15%
CC(=C\c1ccccc1)/C=C1/SC(=S)N(C(C(=O)O)C(C)C)C1=O (stereo unspecified) -2.28%
CN(CCC#N)C(=O)COC(=O)c1ccccc1OCc1ccccc1Cl 23.6%
CCCCCCOc1ccc(N2C(=O)CC(N(CCc3ccc(S(N)(=O)=O)cc3)C(C)=O)C2=O)cc1 (stereo unspecified) -1.36%
CN1/C(=C/C(=S)NC(=O)C2CCC2)C(C)(C)c2ccccc21 3.95%
CCn1c(SCC(=O)NCc2cccs2)nnc1-c1cccs1 2.35%
Cc1cccc(NC(=O)CCS(=O)(=O)c2ccc(Br)cc2)c1 3.92%
Cc1cccc(C)c1NC(=O)CCS(=O)(=O)c1ccc(Br)cc1 -1.3%
CCOc1ccc(NC(=O)CCS(=O)(=O)c2ccc(C)cc2)cc1 -2.94%
Cc1ccc(S(=O)(=O)CCC(=O)Nc2ccc(Br)cc2)cc1 21.8%
O=C(CCS(=O)(=O)c1ccc(Br)cc1)Nc1ccccc1Cl 24.5%
CCN(CC)c1ccc(NC(=O)CCS(=O)(=O)c2cccc3nsnc23)c(C)c1 12.7%
CCOc1ccccc1NC(=O)CCN1CCN(S(=O)(=O)c2ccc(Br)cc2)CC1 -2.68% and -11.1%
CCc1ccc(NC(=O)CCS(=O)(=O)c2ccc(Br)cc2)cc1 11.1%
O=C(CN(Cc1ccc(F)cc1)C(=O)CNS(=O)(=O)c1ccccc1)NCc1ccco1 -1.61%
CC(=O)N1CCN(S(=O)(=O)c2ccc(Cl)cc2F)CC1 -2.38%
CC(C)c1nc(SCC(=O)N2CC(=O)Nc3ccccc32)c2ccccc2n1 -15.6%
C#CCOCCOCCOCCNc1nc(N2CCN(C(=O)[C@H](CO)n3cc([C@@H](N)C(C)C)nn3)CC2)nc(N2CCN(C(=O)[C@H](CCC(=O)O)n3cc([C@@H](N)CCCCN)nn3)CC2)n1 19.7%
Cc1ccccc1-n1nc2c(c1NC(=O)c1cc3ccccc3o1)CS(=O)(=O)C2 0.92%
COc1ccc(F)cc1CN1CCN(C(=O)CCC(=O)Nc2nnc(C(C)C)s2)CC1 1.87%
O=C(Nc1cccc(C(F)(F)F)c1)Oc1ccccc1N1CCOCC1 4.5%
COc1ccc([N+](=O)[O-])cc1NC(=O)CCS(=O)(=O)c1ccc(Br)cc1 23.2%
Cc1ccccc1NC(=O)CCS(=O)(=O)c1ccc(Br)cc1 19.3%
COc1ccc(Cl)cc1NC(=O)CCS(=O)(=O)c1ccc(C)cc1 0.29%
COC(=O)c1ccccc1NC(=O)CCS(=O)(=O)c1ccc(Br)s1 -6.38%
CCNC(=O)CSc1nnc(-c2cc(-c3ccc(Cl)cc3)nc3ccccc23)o1 -0.32%
O=C(OCc1cn([C@H]2CN(CC3CCCCC3)[C@@H](c3ccc(Cl)cc3)C[C@@H]2O)nn1)c1ccccc1 -2.33%
CC1CCCCC1NC(=O)CSc1nnc(COc2ccc(Cl)cc2)o1 (stereo unspecified) 3.41%
Cc1nc(-c2ccc(S(=O)(=O)Nc3ccc(Br)cc3Cl)s2)cs1 -10.4%
O=C(NCCCCNC(=O)C(F)(F)F)C(F)(F)F 0.85%
O=C(NCCCCCCCCCNC(=O)C(F)(F)F)C(F)(F)F 3.63%
O=C(COC(=O)CNC(=O)c1ccc(Br)o1)Nc1ccccc1OC(F)F 6.47%
CCOC(=O)COc1nc(-c2ccccc2)cc(-c2ccco2)c1C#N 4.55%
CCOC(=O)COc1nc(-c2ccc(C)cc2)cc(-c2ccco2)c1C#N -6.28%
Cc1cccc(CC(Cc2nc3ccccc3[nH]2)c2nc3ccccc3[nH]2)c1 (stereo unspecified) 10.6%
Cc1ccc2c(Cl)cc(Cl)c(OCC(=O)Nc3cccc(S(N)(=O)=O)c3)c2n1 -2.21%
O=C(N/N=C/C(Br)=C\c1ccccc1)c1ccco1 8.5%
Cc1ccc(-c2cc(C(=O)N/N=C/C(Br)=C/c3ccccc3)n[nH]2)o1 27.2%
CCOc1ccc(S(=O)(=O)Nc2cccc(C(=O)N3CCN(c4ccccc4O)CC3)c2)cc1 4.44%
COC(=O)/C(=N/Nc1cccc(C)c1)N1CCCc2ccccc21 24.9%
COC(=O)/C(=N/Nc1ccccc1OC)N1CCCc2ccccc21 14.5%
O=C(NCCc1ccccc1)C1CCN(S(=O)(=O)c2cccc3nsnc23)CC1 -0.39%
N#C/C(=C/c1ccc(N2CCCCCC2)o1)c1ccc(F)cc1 5.86%
N#C/C(=C/c1ccc(N2CCCCCC2)o1)c1ccc(Cl)cc1 17.8%
Cc1ccc(/C=C/C(=O)NCCCn2ccnc2)cc1 -9.33%
O=[N+]([O-])c1c(Nc2ccccc2O)ccc2nonc12 1.82%
CN(C)c1cc(Nc2cccc(O)c2)c([N+](=O)[O-])c2nonc12 -10.7%
CC(=O)Nc1ccc(Nc2cc(N(C)C)c3nonc3c2[N+](=O)[O-])cc1 0.25%
O=[N+]([O-])c1c(Nc2ccccn2)cc(Cl)c2nonc12 10.6%
CC(C)CC(=O)Nc1ccnn1C1CCN(C(=O)c2ccccc2F)CC1 -2.89%
CCOC(=O)c1c(/N=C/N(C)C)sc(C)c1C -7.57%
O=C(CCCN1C(=O)c2ccccc2C1=O)N1CCc2ccccc2C1 -3.95%
CN1CCN(C(=O)CN2C(=O)CC(C)(C)S(=O)(=O)c3ccccc32)CC1 -1.94%
O=C(NCCc1ccccc1Cl)c1cc(COc2ccc(F)cc2F)on1 2.92%
O=C(COc1ccc(-c2nnco2)cc1)Nc1ccc(F)c(Cl)c1 -11.6%
N=c1c(C(=O)NCc2ccco2)cc2c(=O)n3ccccc3nc2n1CCc1ccccc1 19.6%
CCNC(=O)c1cc2c(=O)n3cccc(C)c3nc2n(CCc2ccccc2)c1=N -4.24%
CCN(CC)S(=O)(=O)c1ccc(N2CCOCC2)c(NS(=O)(=O)c2ccc(Cl)s2)c1 7%
CCOc1cc(N2CCOCC2)c(OCC)cc1NC(=O)C(C)(C)C 31%
CCOc1cc(N2CCOCC2)c(OCC)cc1NC(=O)CSc1nc(N)cc(=O)[nH]1 -6.18%
CCOc1cc(N2CCOCC2)c(OCC)cc1NS(=O)(=O)c1ccc2c(c1)CC(=O)N2 9.5%
CCOc1cc(N2CCOCC2)c(OCC)cc1NC(=O)C(C)C 32.2%
CCOc1cc(N2CCOCC2)c(OCC)cc1NC(=O)CSc1ncccn1 -9.38%
CC1CCCC(C)N1C(=O)COc1cccc(Oc2ccccc2)c1 (stereo unspecified) -6.13%
O=C(Oc1cc(-c2ccccc2)no1)c1cccc(C(F)(F)F)c1 12%
CCCN(CC(=O)Nc1ccccc1C)C(=O)c1ccc(C)c(S(=O)(=O)N2CCCCC2)c1 -7.29%
COc1ccc(C(=O)NCc2cccnc2)cc1Br 7.76%
